For 69 sequences, z-score results are on record in PubChem BioAssay AID1508600 (Functional Genomics Laboratory (NCATS/FGL), 2020).

In all, about 53,000 sequences went through this assay and about 3,700 (7%) were called active. Many of the other results were omitted from the sample, so actives are more common in it than they were. Values without a mark were called inactive.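 How the source made its calls: active means gene knockdowns whose robust z-score for IL-1 alpha signal is at least 2 or at most -2, so actives lie on both sides; inactive means the rest.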

A short description of this assay: Components of the Cytosolic LPS Sensing Pathway: Gene Identification via Genome-wide siRNA Screen.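 Further: robust z of the log signal after scaling to non-targeting control siRNA wells of the plate.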 Particulars: RAW264.7 macrophages, IL-1a HTRF, actives lie on both sides, screened at 100 nM (by protocol), cells primed 5 h with Pam3CSK4 first. An outline of the steps: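 IL-1a HTRF of supernatants after 24 hour LipidA transfection of Pam3CSK4-primed (5 hours) RAW264.7 cells, 48h post-siRNA transfection (100 nM). Scores: percent of plate negative-control median, then log-based robust z-score.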
In general terms: TR-FRET usually uses a lanthanide donor and a delayed reading to cut background.
Regarding GGAUGGAGAAGUUUACUACTT against Yap1, the z-score was 0.714.

For the sequence GGUAAAGCAGUACCUUUCUTT against Mitf, the z-score is 2.53 (active).

For GCCGAUAGCAUAGACAGUGTT against Kansl2, the z-score is 0.6.

Turning to GGUGUGAGUGUAAGUUUAUTT against Wnt16, the z-score was 1.1.

Take GGGAUGCGGAGGUUUAAGATT against Dhx37: the z-score is 0.815.

For the sequence CCUUCUACCUCACCUUACGTT against Tmem186, the z-score was -1.23.

GGUGAAAGACCAUUUAUUUTT against Zxdc: the z-score is 0.657.

Regarding GGUCAGGUUGAGGACAUAATT against Vwa1, the z-score is 1.28.

Turning to GGAUAGUUUGGUAAUGAAATT against Cds1, the z-score is -0.748.

For the sequence GGAGCAGAUAAUGUACAUATT against Cep112, the z-score was 2.32 (active).

In the case of CCCUCUUGAAAUUAGUGUGTT against Dusp14, the z-score was 0.405.

Consider GGUUGAACUCAAAGUAAAGTT against Preb, for which the z-score is -1.18.

Take GGCAACAGACAAACAGCCGTT against Ugcg: the z-score is -1.54.

CCAUGCUGAUUGCUCCGACTT against Cass4: the z-score was 1.46.

As to GCUCUAGGCCAGAUGUUACTT against Slc13a3, the z-score was -0.476.

As to GGAAGACCUUGAAUUCCAGTT against Tspan31, the z-score was 2.87 (active).

For CCAAGUUUUCAAAACAAACTT against Aqp3, the z-score is -0.0587.

For CGUUAGCUGUUAUGAUCUATT against Cept1, the z-score is 0.203.

On to GGACUUUGAGGAGAAGGAUTT against Rabep2, for which the z-score is -1.34.

For the sequence GCUAAAGCUAAGAUUGAAGTT against Poli, the z-score was -0.0266.

For GCAAACUCAAGGCAUACAUTT against A930017M01Rik, the z-score was 4.27 (active).

As for GGAAGUCACCAUCAACCAGTT against Krt4, the z-score is 0.168.

As to CGUGAUGAAUGAGAAUAACTT against Maea, the z-score is 0.584.

As to GGUCCGAUAUCUGAGUCUCTT against Hic1, the z-score was 0.471.

Take CCAUGCUUCCCUUCAACAUTT against Adcy2: the z-score was 2.64 (active).

As for GGGCCAGAGUCAGAAAAGGTT against Ebp, the z-score is 1.98.

For GGCUUACUAACAGUUUUUGTT against Gem, the z-score was -0.29.

Take “GGAAGUUUUGGGAGUGUGUTT against Map3k20”: the z-score is -1.08.

Regarding GGCAUCCAUGUGCUCUUUCTT against Tex13a, the z-score is -2.49 (active).

For the sequence GGAAUGUCAAUCUUGAGAGTT against Asprv1, the z-score was -0.812.

For GCUGACCUUUGUAAGUUAUTT against Ttc17, the z-score was -0.369.

On to GUUCCCUGCCUGGCAGAAUTT against Foxd2, for which the z-score was 3.8 (active).

GCAGAUCAGUUGGUACAAGTT against Acss3: the z-score was 0.0616.

On to GGGUGAAAGCUGACUUUAATT against Rnh1, for which the z-score is -1.57.

Turning to CCCACAAAUUAAAGUCCGCTT against Cldn16, the z-score was 0.926.

For GGUGUCUUUGCUCUUAAUUTT against Sike1, the z-score is 0.277.

As to CCUUCUUUAUAGGUAUGACTT against Klhl36, the z-score is 0.91.

Take GGCAGAGCUAGAUCAAAUUTT against Retreg1: the z-score is 3.58 (active).

For GCUCAAUAGCUCAAAGUUUTT against Chsy3, the z-score is -0.197.

Consider GGGAGAUUCAUUUUCCCAGTT against Rnf43, for which the z-score was 0.0663.

As for GGUUAUUCUCAUUUCGGAUTT against Phospho1, the z-score was 1.53.

Turning to CCAAUCCAAUGAAUGUUUCTT against A330070K13Rik, the z-score was -1.75.

For the sequence GCCUUUCUUCUGUCAAUGATT against Olfr281, the z-score was 2.38 (active).

Regarding GGAACACAUUACCUCAAUUTT against Lipt2, the z-score was -0.705.

For the sequence GGAGAAUAAUAAGCUGGAATT against Hap1, the z-score was 0.12.

Take GGAUCUGGAAUCACUGUUUTT against Lmnb2: the z-score is -0.451.

Regarding GGUGCUGCUUUAUUCCUGGTT against Dhcr7, the z-score was -0.632.

As to CCUGCAAUCAAAACAUCAATT against Vmn1r10, the z-score was 1.13.

Turning to CCCUCAUUUACUCUAGUAATT against Defb12, the z-score is 0.714.

For the sequence GGAUGUUCCAUUUCUAAGCTT against Zfp30, the z-score was -3.76 (active).

As to GGCUUAAGGCUAAUGGUCUTT against Fxyd5, the z-score is -0.778.

On to GGUAUUGAGUAUCUUAGGUTT against Atf7, for which the z-score was -0.543.

For GGCCAUCAGUAUCAGCAAATT against Hip1r, the z-score is 0.547.

Turning to GGUUGUGCAGUUUUAUUUCTT against Tceal1, the z-score is -0.176.

As to UGAUAGUCUCCACUAAAUUTT against Gm4884, the z-score was -0.265.

Regarding GCACAGGUCUAAUUCGUCUTT against Grik1, the z-score is -2.78 (active).

With GCGCGUCAUCUUCUGACUUTT against Mmgt2, the z-score was 1.45.

As for GCAUGAUUACCCAUUUCAATT against Tax1bp1, the z-score is 0.334.

On to GGAAGUUGGUUAUACUCGUTT against Lins1, for which the z-score was 0.822.

GGUUCAUGGGUUUUAAGUGTT against Eif1: the z-score is 2.25 (active).

As for GGUAUUUAUCUGAAUCUGATT against Dennd2c, the z-score was 0.668.

As for GGUCUGUGAAAUGAAAAAUTT against Brix1, the z-score was -0.473.

In the case of GGACAAAAACAAACAUGAGTT against Vwa3a, the z-score was -0.665.

For the sequence GGAAAAAGAGUCCUUCAUGTT against Minar2, the z-score was 1.19.

In the case of GGUGGCUAAAAGCUCUUCCTT against Odc1, the z-score is 1.9.

Regarding GGAACGAGAAUCGGAGAUGTT against Mapk8ip3, the z-score was 2.92 (active).

In the case of “GGAAUACGUAUACUUCAGCTT against Dipk1c”, the z-score is 0.495.

For CCUUGGACUGAUAUUAGCUTT against Dtx3, the z-score was 0.0235.

Take GGAAGAACAGGAAGAAGUGTT against Pank1: the z-score was 1.02.
